Bioassay records: PubChem BioAssay, National Center for Advancing Translational Sciences (NCATS)
GALK inh: inhibitors of human galactokinase | Potency, µM (series often up to 57.5 µM), inactives show at the top dose activity change, negative = inhibition, actives largely listed as inhibitors | actives 0.007% (n = 270,000) | Purified GALK, Kinase-Glo residual ATP luminescence | P51570 | AID 1868; further: potency means the concentration at half of the fitted maximal effect
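Galactose (100 uM) and ATP (35 uM) were turned over by 5 nM GALK for 1 h at RT. Kinase-Glo Plus then converted the remaining ATP into a luminescent signal.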
TrxR1 substrate: is turned over as a substrate by rat TrxR1; O89049; purified TrxR1 substrate turnover, NADPH consumption readout; Potency, µM (top dose mostly 114 µM), inactives show at the highest dose activity change, negative = substrate turnover; actives 0.01% (n = 390,000); further: potency means the concentration at half of the fitted maximal effect; nearly all actives have a fitted effect of over 50% in size
Target sequence (O89049 whole entry, looked up): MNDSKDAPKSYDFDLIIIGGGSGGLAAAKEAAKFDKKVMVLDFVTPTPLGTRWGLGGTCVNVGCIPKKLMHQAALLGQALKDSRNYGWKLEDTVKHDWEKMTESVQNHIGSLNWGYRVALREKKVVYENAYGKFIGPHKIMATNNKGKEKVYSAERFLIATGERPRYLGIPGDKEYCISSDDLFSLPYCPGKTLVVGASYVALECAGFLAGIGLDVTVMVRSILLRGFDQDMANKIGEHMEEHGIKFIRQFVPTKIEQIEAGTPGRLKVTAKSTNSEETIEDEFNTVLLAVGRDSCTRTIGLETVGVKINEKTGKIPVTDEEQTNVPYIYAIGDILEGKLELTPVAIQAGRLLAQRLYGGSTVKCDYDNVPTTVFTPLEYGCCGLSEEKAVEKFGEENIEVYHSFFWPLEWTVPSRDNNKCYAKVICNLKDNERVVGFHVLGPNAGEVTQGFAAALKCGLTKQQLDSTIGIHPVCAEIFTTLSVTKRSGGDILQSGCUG
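Rat TrxR1, dispensed at 90 nM, was prereduced with 400 uM NADPH (final) for 5 min at ~22 deg C, then incubated with compound 15 min before 400 uM selenite. A first-read NADPH fluorescence drop versus no-compound background flagged substrates.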
RORg inh: inhibitors of mouse ROR gamma transcriptional activity; P51450; Drosophila S2 Gal4-RORgamma UAS-luciferase reporter, 20 h; Potency, µM (series often up to 53.6 µM), without a hit: at the top dose activity change, negative = inhibition, actives largely listed as inhibitors; actives 5.4% (n = 310,000); further: potency means the concentration at half of the fitted maximal effect; nearly all actives have a fitted effect of over 60% in size
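In this cell-based reporter format, copper sulfate (700 uM final) drives Gal4–ROR gamma fusion expression from a metallothionein promoter in Drosophila Schneider cells; compounds preincubated 1 hr, reporter read after 20 hr at ambient temperature.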
FBPA coupling cs: inhibits coupling enzyme system, counter-screen for aldolase hits | coupling enzyme system counterscreen, AmpLite Red fluorescence | activity change, negative = inhibition, % at 58.2 µM, hits read low | actives 0.67% (n = 290,000); in the data active means activity change below about -30%
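Counterscreen of the coupled detection system alone, without aldolase: glyceraldehyde-3-phosphate coupling enzymes plus AmpLite Red readout. Compounds at 57.5 uM final, 10 min RT preincubation, 20 min RT reaction, fluorescence 525/598 nm.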
rTrxR1 inhibitor: inhibitors of rat thioredoxin reductase 1 | O89049 | recombinant rTrxR1, NADPH fluorescence consumption, selenite substrate | Potency, µM (top dose mostly 114 µM), inactives show at the highest dose activity change, negative = inhibition, most hits filed as inhibitors | actives 1% (n = 390,000) | AID 588453; further: potency means the concentration at half of the fitted maximal effect; nearly all actives have a fitted effect of over 65% in size
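Rat TrxR1 (90 nM in the dispensed reagent) was pre-reduced with 400 uM NADPH for 5 min at room temperature, then incubated with compound for 15 min. After 400 uM selenite was added, NADPH fluorescence (Ex 340/Em 450 nm) was followed for 8 min.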
VP16 counter: inhibits Gal4-VP16 luciferase reporter, ROR gamma counter-screen; actives 3.5% (n = 310,000); AID 2546; Potency, µM (series often up to 53.6 µM), for the others: top-dose activity, negative = inhibition, most hits filed as inhibitors; Drosophila S2 Gal4-VP16 UAS-luciferase, luminescence, 20 h;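 further: Gal4-VP16 expression switched on by copper sulfate through the metallothionein promoter; potency means the concentration at half of the fitted maximal effect; nearly all actives have a fitted effect of over 50% in size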
* marks the source's active call; other numbers are inactive results; ? = inconclusive; nt = not tested or not shown; [ ] = remark or other dose. Only some compounds are listed: those with a hit (about 5.9% of all), similar ones and a draw of the others. Unless noted, the call rests on the fitted dose curve; in most records, active means well fitted curve in the direction sought with a large enough effect; inconclusive means small, poorly fitted or top-dose-only effect, or another doubt; inactive means no such curve, though single readings can be large; an effect the other way counts as inactive or inconclusive. On the % scale 0 is the no-effect control and ±100 the full control effect.

SMILES	GALK inh	TrxR1 substrate	RORg inh	FBPA coupling cs	rTrxR1 inhibitor	VP16 counter
CC(=O)Nc1ccc(S(=O)(=O)Oc2ccc(C(=S)N3CCC(O)CC3)cc2)cc1	-2%	-6%	?	8	-2%	35µM*
CN(C)S(=O)(=O)c1cccc(NC(=S)NN=C(Cc2ccccc2)Cc2ccccc2)c1	-1%	3%	13µM*	-2	-24%	?
O=C(C1CC1)N1CCN(c2ccc([N+](=O)[O-])cc2)CC1	nt	-8%	nt	nt	-1%	nt
Cc1ccc(S(=O)(=O)C(NC(=O)c2ccccc2)=C(Cl)Cl)cc1	nt	8%[57.1 µM]	nt	nt	-49%	nt
N#CC1=C(S)N(c2ccccc2)C(c2ccc(-c3cc(Cl)ccc3Cl)o2)NC1=O (stereo not drawn)	-9%	2%	13µM*	9	?	?
N#Cc1c(NCc2ccccc2)ccnc1NCc1cccnc1	0%	22%[57.1 µM]	?	4	6%[57.1 µM]	10µM*
CCCCCc1nnc(NC(=O)C2=COCCO2)s1	nt	-3%	nt	nt	-4%	nt
Cc1ccc(-n2c(-c3ccco3)n[nH]c2=S)cc1	4%	-1%	11µM*	7	-27%	?
COc1ccc(CNC(=O)CSc2nnc(-c3ccc(NC(C)=O)cc3)n2C)cc1	3%	13%	-41%	-1	23%	7%
CCn1c(COc2ccccc2C)nnc1SCC(=O)OC	-2%	2%	3%	4	4%	3%
COc1cccc(NC(=O)Nc2ccc3c(c2)nc(C)n3C)c1	5%	1%[57.1 µM]	8.9µM*	2	8%[57.1 µM]	11µM*
Nc1nnc(SCC(=O)N2CCN(c3ccccc3)CC2)s1	2%	-1%[57.1 µM]	26%	1	9%[57.1 µM]	0%
Cc1n[nH]c(=O)nc1N/N=C/c1ccc(O)c([N+](=O)[O-])c1	0%	?	11µM*	3	?	?
CCOc1ccc(C(C)NC(=S)NC2CCCCC2)cc1 (stereo not drawn)	-2%	-7%	3.2µM*	0	9%	10µM*
Clc1ccccc1CN1CCN(/N=C/c2ccncc2)CC1	0%	-6%	23%	3	12%	2%
COc1ccccc1/C=C/C=N/n1c(-c2ccc(F)cc2)n[nH]c1=S	-5%	-5%	2µM*	2	?	-8%
Cc1ccc(C(=O)Nc2ccc3nc(C)sc3c2)s1	1%	-7%	?	-2	-2%	16%
Cc1onc(-c2ccccc2Cl)c1C(=O)Nc1nnc(Cc2ccc(Cl)cc2)s1	-4%	8%[57.1 µM]	11µM*	0	17%[57.1 µM]	?
COc1ccc(CCNC(=O)c2ccccc2NC(=O)c2ccco2)cc1OC	2%	-4%	7%	-1	2%	5%
O=C1c2ccccc2C(=O)N1Cc1ccc2c(c1)OCO2	-2%	1%	3%	-4	8%	8%
O=C(NC(=S)NC12CC3CC(CC(C3)C1)C2)c1ccc(F)cc1	nt	14%[57.1 µM]	nt	nt	-11%	nt
CC1(C)CC(=O)C2=C(C1)OC1=C(C(=O)CC(C)(C)C1)C2c1ccc(O)c([N+](=O)[O-])c1	5%	5%	1%	5	18%	3%
COc1ccc2nc3cccc(OC)c3nc2c1	-15%	-5%	?	-39*	18%	?
CNC(=S)/N=C(/Nc1ccccc1)c1ccccc1	13%	?	?	2	?	?
O=C(CSC1=NC(=O)C(Cc2ccccc2)C(=O)N1)Nc1ncc(Br)cc1Br (stereo not drawn)	-2%	1%[57.1 µM]	19%	15	3%[57.1 µM]	0%
SMILES	GALK inh	TrxR1 substrate	RORg inh	FBPA coupling cs	rTrxR1 inhibitor	VP16 counter
Cc1noc(/C=C/c2ccco2)c1S(=O)(=O)N1CCC(C(=O)N2CCc3ccccc3C2)CC1	1%	-8%	-6%	3	50µM*	-5%
c1ccc(-c2ccc(-c3nc(-c4ccncc4)no3)cc2)cc1	1%	3%	14%	1	15%	-3%
CCCCN=Cc1c(C)[nH]n(-c2ccccc2)c1=S	0%	-1%	0.63µM*	-14	-3%	2.5µM*
N#Cc1ccc(CN2CCN(C(=O)c3ccc(S(=O)(=O)N4CCCCCC4)cc3)CC2)cc1	nt	3%	nt	nt	-11%	nt
C=C1C(=O)O[C@H]2C[C@]3(C)C([C@@H](OC(=O)/C(C)=C/C)[C@H]12)[C@](C)(O)CC[C@H]3O (stereo partly drawn)	nt	6%	11µM*	1	?	?
COc1ccc(/C=C2/CCC(CN3CCOCC3)C2=O)cc1 (stereo not drawn)	nt	9%[11.4 µM]	nt	nt	1.6µM*	nt
COc1ccc(C2CC(c3ccccc3)n3nnnc3N2)cc1 (stereo not drawn)	1%	4%	0%	6	6%	-4%
CN1CCc2nc(NC(=O)c3cccc(S(=O)(=O)N4CCc5ccccc54)c3)sc2C1	0%	-7%	?	0	5%	-18%
COc1ccc(NC(=S)N/N=C/c2ccc(F)cc2)cc1OC	0%	-5%[57.1 µM]	0.63µM*	0	7%[57.1 µM]	2.5µM*
Fc1ccc(NC(=S)N/N=C/c2ccc(F)c(F)c2)cc1	8%	7%[57.1 µM]	0.71µM*	0	15%[57.1 µM]	3.2µM*
O=C(c1cccc(F)c1)N1CCN(S(=O)(=O)Cc2ccccc2)CC1	1%	5%	3%	1	9%	-3%
FC(F)(F)c1cnc(NNC(=S)Nc2ccc(Cl)cc2)c(Cl)c1	-3%	-5%	5.6µM*	-4	-20%	7.9µM*
Cc1ccc(CNC(=O)Cc2noc3ccccc23)cc1	-2%	-8%	-10%	3	13%[57.1 µM]	-1%
CN(C)C(=O)CCc1nc2sc3c(c2c(=O)[nH]1)CCCC3	1%	-1%	10%	2	-3%	7%
C/C(=N\NC(=O)c1ccc(Br)cc1)C1C(=O)c2ccccc2C1=O	-7%	-5%	4µM*	1	-2%	3.5µM*
CON(C)C(=O)CC1(CN(Cc2ccccc2)C(=O)OC(C)(C)C)CCCCC1	nt	-3%	nt	nt	-1%	nt
Cc1ccc(S(=O)(=O)N2CCCC(C(=O)NCc3ccccn3)C2)cc1 (stereo not drawn)	1%	7%[57.1 µM]	69%	0	23%[57.1 µM]	5%
CCC(=O)N1CCc2cc(Br)cc(S(=O)(=O)NC3CCN(Cc4ccccc4)CC3)c21	-2%	-15%[57.1 µM]	-4%	-2	-2%[57.1 µM]	-3%
CC1=Nc2nc(N3CCCCC3)c(C#N)c3c4c(nc(c23)N1)N(c1ccc(C(C)C)cc1)C(=O)C4	0%	5%	42%	0	1%	-14%
O=C(O)C1C2OC3C(OC(=O)C31)C2Br (stereo not drawn)	nt	8%[57.1 µM]	nt	nt	-7%[57.1 µM]	nt
